Test results published in PubChem BioAssay AID651899 (Broad Institute, 2012).
Results with a measured potency or affinity are listed apart. Values without a mark were called inactive. The rule behind the calls is not given here.

Test: HEK293 cell viability loss – plate reader, cherry-pick, cytotoxicity control, dose response (AID 651899);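 note: cells exposed to compound for 48 hours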
Settings: series mostly up to 26 µM; activity change, negative = cytotoxicity: at the top concentration

| SMILES | activity change, negative = cytotoxicity |
| --- | --- |
| CC(=O)c1ccc(N2CCN(S(=O)(=O)c3c(C(=O)N4CCCC4)c(C)n(C)c3C)CC2)cc1 | 15.4% |
| COc1ccc(NC(=O)c2ccc(Cl)nc2)cc1S(=O)(=O)N1CCOCC1 | -21.3% |
| CN1c2ccc(-c3ccccc3)cc2[C@H]2[C@H](CCN2C(=O)Cc2ccccn2)[C@H]1CO | 13.3% [at 23.5 µM] |
| CC(Oc1ccc2ccc(=O)oc2c1)C(=O)N1CCOCC1 (stereo unspecified) | -12.7% |
| CN1c2ccc(-c3cccc(F)c3)cc2[C@H]2[C@H](CCN2C(=O)C2CC2)[C@H]1CO | 29% [at 12 µM] |
| C/C=C/c1ccc2c(c1)O[C@@H](CN(C)C(=O)c1ccc3c(c1)OCO3)[C@@H](C)CN([C@@H](C)CO)S2(=O)=O | 30.5% |
| COC(=O)C[C@@H]1C[C@@H]2c3cc(NC(=O)c4cccnc4)ccc3O[C@@H]2[C@@H](CO)O1 | 0.951% |
| O=C1CCCc2c1cc(C(=O)NCCCN1CCOCC1)c(=O)n2-c1ccc(Cl)cc1 | -31.2% |
| CCC(CO)Oc1cc(NC(=O)c2cccc(F)c2)c2ncn(C(C)C)c2c1 (stereo unspecified) | 8.15% |
| COc1ccc(NC2c3ccccc3C(=O)N2c2cccnc2)cc1Cl (stereo unspecified) | -15% |
| CN1c2ccc(-c3cccc(F)c3)cc2[C@H]2[C@H](CCN2C(=O)c2ccncc2)[C@H]1CO | 5.32% |
| CCC(Sc1nc2ccsc2c(=O)n1Cc1ccc(C(=O)O)cc1)C(=O)Nc1cccc(OC)c1 (stereo unspecified) | 60% |
| CCOC(=O)c1c(C)[n+](-c2ccc(C)cc2)c(CC)c2cc(OC)c(OC)cc12 | -27.8% |
| O=C(N[C@@H]1CC[C@H](CCn2cc(-c3cccnc3)nn2)O[C@@H]1CO)c1ccccc1F | 7.06% |
| O=C(c1ccccc1F)N1CC[C@@H]2[C@H](CO)Nc3ccc(Br)cc3[C@@H]21 | -16% |
| Cc1cc(NC(=O)CN(C)S(=O)(=O)c2cnc[nH]2)ccc1Br | -14.2% |
| Cc1ccccc1S(=O)(=O)NCC[C@H]1CC[C@@H](NC(=O)Nc2cccc(F)c2)[C@H](CO)O1 | -4.64% |
| COC(=O)C1=C(C)Nc2sc(C(N)=O)c(N)c2C1c1ccncc1 (stereo unspecified) | 10.5% |

| SMILES | activity change, negative = cytotoxicity |
| --- | --- |
| Fc1ccc(-c2ccc3c(c2)C2CC3CCN2)cc1 (stereo unspecified) | 8.18% |
| CN1CCCC1CCOC(C)(c1ccccc1)c1ccc(Cl)cc1 (stereo unspecified) | 18.1% |
| Cc1ccc(S(=O)(=O)N(C)C)cc1NC(=O)CSc1nncs1 | 27.5% |
| O=C(C1CCCN(S(=O)(=O)c2cccnc2)C1)N1CCn2c1nc1ccccc12 (stereo unspecified) | -4.71% |
| Cc1nc(=O)c(-c2ccccc2)c(C)n1-c1ccc(Br)cc1 | 21.7% |
| O=C(Nc1ccc2nccnc2c1)c1cnccn1 | -15.9% |
| CC1=C(C#N)C(c2cccnc2)C2=C(CC(c3ccc(Cl)cc3)CC2=O)N1 (stereo unspecified) | -11.8% |
| Cc1cc(C(=O)NC2CC(C)(C)Cc3c2cnn3-c2cccc(F)c2)nn1C (stereo unspecified) | -25.6% |
| C=C(C)CSc1nc(N)c2c3c(sc2n1)CCC3 | 11.3% |
| CC(=O)c1ccc(N2CCN(C(=O)c3ccc4c(c3)OCO4)CC2)cc1 | -0.24% |
| Cc1c2cnn(CC(=O)NCc3ccccn3)c(=O)c2c(C)n1Cc1ccc(Cl)cc1 | 26.4% |
| COC(=O)C1CCN(C(c2ccc(OC)c(OC)c2)c2sc3nc(C)nn3c2O)CC1 (stereo unspecified) | 35.7% |
| CCCCN1C(=O)c2ccc(C(=O)Nc3cccnc3)cc2C1=O | -18.1% |
| O=C(c1cccc(F)c1)N1CC[C@@H]2[C@H]1c1cc(-c3cccc(F)c3)ccc1N[C@@H]2CO | 15.6% [at 23.5 µM] |
| CCc1c(C)nc2ncnn2c1Nc1ccc(C#N)c(Cl)c1 | -0.614% |
| Cc1nnc(N2CCC(C(=O)N3CCCCC3)CC2)c2nn(-c3ccc(Cl)cc3)c(C)c12 | -6.45% |
| COC(=O)C[C@@H]1CC[C@@H]2[C@H](COC[C@@H](O)CN2C(=O)Nc2cccc(F)c2)O1 | -4.94% |
| COc1ccc(C(=O)C2CCCN(C(=O)c3ccc(C(C)=O)s3)C2)c(C)c1 (stereo unspecified) | -17.8% |
